Values joined by “and” are separate entries in the source; they are usually repeats but may differ in a detail not shown here. Equal values may be shown once. About 22,000 (6.9%) of roughly 320,000 compounds were called active. Another 27% or so got no clear call; they are omitted. Calls come from the whole dose curve; as a rule, active = well fitted inhibition curve with a large enough effect; inconclusive = small, poorly fitted or top-dose-only effect, or another doubt; inactive = no such curve, though single readings can be large or run the other way. This excerpt belongs to a sample that is enriched for actives. The source holds several records for some structures; these can differ, active in one and inactive in another.
assay: Primary qHTS for delayed death inhibitors of the malarial parasite plastid, 96 hour incubation; conditions: P. falciparum luciferase reporter growth; series mostly up to 28.7 µM; activity change, negative = inhibition: at the top concentration
Summary of the method: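 Erythrocytes infected with luciferase-expressing P. falciparum were dispensed at 2% hematocrit and 0.05% parasitemia (final), then incubated with compounds 96 hours at 37 C in 5% CO2. Luminescence after detection reagent addition reported growth.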
% is set by controls: 0 for no effect and ±100 for the full control effect; potency is the fitted concentration of half-maximal effect.

| SMILES | activity change, negative = inhibition | Potency |
| --- | --- | --- |
| CC(C)(C)C1CCc2c(sc3nc(SCC(N)=O)nc(N)c23)C1 (stereo not drawn) |  | 9.28 µM (active) |
| CC(C)[C@H](NC(=O)N1CC(=O)Nc2ccccc21)C(=O)N[C@@H](Cc1c[nH]c2ccccc12)C(=O)O | -23.4% (inactive) |  |
| O=C(NCCc1ccc(C(F)(F)F)cc1)c1ccc2c(c1)OCO2 | 17.6% (inactive) |  |
| COc1ccc([C@@H]2[C@@H]3C(=O)N(C(C)(C)C)C(=O)[C@@H]3[C@]3(Cc4ccccc4)C(=O)N(c4cccc(Br)c4)C(=O)N23)cc1 |  | 1.65 µM (active) |
| COC(=O)c1ccc2c(C(C)(C)O)c(C(C)(C)O)[nH]c2c1 | 57.4% (inactive) |  |
| CN(CC(=O)Nc1cccc(F)c1)C(=O)CC1CCCC1 | 30.9% (inactive) |  |
| Oc1cccc(C2c3[nH]c4ccccc4c3CCN2Cc2cnn(-c3ccccc3)c2)c1 (stereo not drawn) | 2.75% (inactive) |  |
| Cc1cc(O)c(C2(O)C(=O)Nc3ccccc32)cc1C (stereo not drawn) | 27% (inactive) |  |
| CCCc1nc2c(C)cc(-c3nc4ccccc4n3C)cc2n1Cc1ccc(-c2ccccc2C(=O)O)cc1 |  | 1.51 µM (active) |
| Cc1ccc(OCC(=O)Nc2ccccc2C(=O)NC2CC2)cc1C | 3.06% (inactive) |  |
| CC1CCCCN1S(=O)(=O)CCNC(=O)c1ccccc1 (stereo not drawn) | 8.3% (inactive) |  |
| Cc1ccc(S(=O)(=O)N(C)CC(=O)OCC(=O)N2CC(=O)Nc3ccccc32)cc1 | 17.3% (inactive) |  |
| O=C(NNc1ccccc1Cl)C(O)(c1cccc(C(F)(F)F)c1)c1cccc(C(F)(F)F)c1 |  | 2.62 µM (active) |
| CCOC(=O)C1(C(F)(F)F)N=C(N(C)C)OC(N(C)C)=N1 |  | 4.15 µM (active) |
| Cc1ccc(NC(=O)COC(=O)CN2CCCCCC2=O)c(C)c1 | 33.1% (inactive) |  |
| COc1ccccc1OCC(O)CN1CCOCC1 (stereo not drawn) | -29% (inactive) |  |
| Cc1ccc2c(c1)N(C(=O)CCC(=O)NCc1cccnc1)CCO2 | 5.48% (inactive) |  |
| COC(=O)c1ccc(CSc2nnc(NC(C)C)s2)cc1 | -3.42% (inactive) |  |
| CCN(CC)S(=O)(=O)c1ccc(N2CCOCC2)c(NC(=O)C2COc3ccccc3O2)c1 (stereo not drawn) | -16% (inactive) |  |
| CCc1nccn1S(=O)(=O)c1cccc([N+](=O)[O-])c1 | 1.85% (inactive) |  |
| O=C1N=C(N2CCCC2)S/C1=C\c1cccc(Br)c1 | -20.9% (inactive) |  |
| O=c1[nH][nH]c(=O)c2cc(N3CCCC3)ccc12 |  | 9.28 µM (active) |
| O=C(Nc1ccccc1)c1ccc(NC(=O)c2cccs2)cc1 | -8.55% (inactive) |  |
| CC1CCC(NS(=O)(=O)c2ccc3c(c2)CC(=O)N3)CC1 (stereo not drawn) | -7.2% (inactive) |  |
| CCOC(=O)C1=C(N)N2C(=O)C(C)SC2=C(C(=O)OCC)C1c1cc(OC)c(OC)c(OC)c1 (stereo not drawn) | -1.9% (inactive) |  |

| SMILES | activity change, negative = inhibition | Potency |
| --- | --- | --- |
| Cc1onc(-c2ccccc2)c1C(=O)N=C(N)c1ccc(Cl)cc1 | -3.39% (inactive) |  |
| CCOc1ccc(S(=O)(=O)N2CCN(C(=S)NCC3CCCO3)CC2)cc1 (stereo not drawn) |  | 2.94 µM (active) |
| COc1ccc(C2=NS(=O)(=O)N(C)C(C(=O)N3CCCCC3)=C2)cc1 | 2.02% (inactive) |  |
| O=C(COC(=O)c1ccc(S(=O)(=O)Nc2ccccc2)cc1)NCC1CCCO1 (stereo not drawn) | 0% (inactive) |  |
| CCOC(=O)CSc1nnc(-c2ccco2)n1C | -14.9% (inactive) |  |
| O=C(Nc1ccc(Cl)cc1)N1CCc2[nH]c3ccccc3c2C1 | 0% (inactive) |  |
| c1ccc(-c2oc3ncnc(N4CCOCC4)c3c2-c2ccccc2)cc1 | -6.25% (inactive) |  |
| CSc1sc(C(=O)NNC(=O)c2ccc(Cl)cc2)c2c1C=CCC2 | -3.23% (inactive) |  |
| CN(C)c1ccc2c(=O)[nH][nH]c(=O)c2c1 | -26.8% (inactive) |  |
| C=CCn1c(=NC(=O)c2cccs2)sc2cc(NC(C)=O)ccc21 | 110% (inactive) |  |
| CCCCCCn1c(CN2CCCC(C)C2)nc2c1c(=O)n(C)c(=O)n2C (stereo not drawn) | -3.53% (inactive) |  |
| C/C(Cc1ccccc1)=N\NC(=O)CNC(=O)c1ccccc1Cl | 41.4% (inactive) |  |
| C=CCOc1ccc(/C=C/C(=O)OC(C)C(=O)Nc2ccc(NC(C)=O)cc2)cc1 (stereo not drawn) | 32.7% (inactive) |  |
| COc1ccccc1C(=O)N1C(CC(=O)Nc2ccccc2C)C(=O)NC2CCCCC21 (stereo not drawn) | 2.48% (inactive) |  |
| O=c1[nH]c(=O)n(Cc2ccco2)c2c1C(C(F)(F)F)(C(F)(F)F)N=C(c1ccco1)N2 | 38% (inactive) |  |
| CCN(CC(=O)Nc1ccc(S(=O)(=O)N2CCCC2)cc1)CC(=O)Nc1cccc(OC)c1 | -17% (inactive) |  |
| CN1C(=O)c2ccccc2C(C(=O)NCCCN2CCCC2)C1c1c[nH]c2ccccc12 (stereo not drawn) |  | 10.4 µM (active) |
| COc1ccc(S(=O)(=O)N2CCOCC2)cc1C(=O)Nc1nc2ccccc2s1 | 30.8% (inactive) |  |
| CCOC(=O)c1cc(C(=O)Nc2ccc(S(=O)(=O)Nc3ccc(OC)cc3)cc2)nn1C |  | 11.7 µM (active) |
| COc1ccccc1C(=O)NC(=S)Nc1ccccc1N1CCCCC1 | 25.3% (inactive) |  |
| COc1ccc(C(=O)N2CCN(c3ccc(C(C)=O)cc3F)CC2)cc1S(=O)(=O)NC1CC1 | 35.2% (inactive) |  |
| COc1ccc(Cc2nc(-c3ccccn3)no2)cc1OC | 14.9% (inactive) |  |
| COc1ccc(C(=O)C2CCCN(C(=O)c3cnsn3)C2)c(C)c1 (stereo not drawn) | 12.8% (inactive) |  |
| CCN1C(=NCc2ccc(OC)cc2)N[C@@H](CCc2ccccc2)[C@H](C(=O)NCc2ccc(OC)cc2)[C@H]1C |  | inactive and 5.22 µM (active) |
| CCN1CCN(CCNC(=O)c2ccc3c(c2)NC(=O)/C(=C\c2ccc(OC)c(OC)c2)S3)CC1 | -26.6% (inactive) |  |

| SMILES | activity change, negative = inhibition | Potency |
| --- | --- | --- |
| COCCCn1c(SCC(=O)Nc2ccccc2)nnc1-c1ccncc1 | 2.39% (inactive) |  |
| CC1C(=O)N2CCCc3cc(S(=O)(=O)NCc4ccc(F)cc4)cc1c32 (stereo not drawn) | -6.87% (inactive) |  |
| Cc1ccc2c(c1)C(c1ccccc1)N(C(=O)c1ccc(F)cc1)CC(=O)N2 (stereo not drawn) | 24.6% (inactive) |  |
| CCOc1ccc(S(=O)(=O)N2CCCCC2)cc1NC(=O)CN1CCCC1c1cccs1 (stereo not drawn) |  | 4.65 µM (active) |
| CCc1cccc(NC(=O)C2CCCN(S(=O)(=O)c3ccc4[nH]c(=O)ccc4c3)C2)c1 (stereo not drawn) | -7.69% (inactive) |  |
| Cn1c(=O)c2c(-c3cccc(Br)c3)c(C#N)c(N)nc2n(C)c1=O | 23.3% (inactive) |  |
| CCc1ccc(S(=O)(=O)Nc2cc3c(cc2N2CCCCC2)n(C)c(=O)c(=O)n3C)cc1 | 12.4% (inactive) |  |
| COc1ccc(CCOC(=O)CNC(=O)c2ccc(Cl)cc2Cl)cc1 | -13.4% (inactive) |  |
| COc1ccc(CNC(=O)C(c2ccc(O)cc2)N(Cc2ccco2)C(=O)c2snc(C(N)=O)c2N)cc1 (stereo not drawn) | -9.26% (inactive) |  |
| C[C@@H]1CC[C@@]2(OC1)O[C@H]1C[C@H]3[C@@H]4CC=C5C[C@@H](O)[C@H](O)C[C@]5(C)C4CC[C@]3(C)[C@H]1[C@@H]2C (stereo partly drawn) | 18.3% (inactive) |  |
| Cc1nc2sc3c(c2c(=O)n1NC(=O)CCl)CCCC3 | -26.3% (inactive) |  |
| CC(Sc1nncs1)C(=O)NCc1ccc2c(c1)OCO2 (stereo not drawn) |  | 13.1 µM (active) |
| C=CCSc1nnc(NC(=O)c2ccc(NC(C)=O)cc2)s1 | 14% (inactive) |  |
| COc1ccccc1CNS(=O)(=O)c1ccc(C)cc1 | 8.44% (inactive) |  |
| O=C1CC2(CCN(C(=O)COc3ccc(F)cc3)CC2)Oc2ccccc21 | -16.8% (inactive) |  |
| CCOc1ccc2nc(NCCNS(=O)(=O)c3ccccc3)c(C#N)cc2c1 |  | 13.1 µM (active) |
| O=C(N/N=C/c1sc(N2CCCCC2)nc1-c1cccs1)c1cccnc1 |  | 2.08 µM (active) |
| Cc1csc(=O)n1CC(=O)OCC(=O)N(CC(C)C)c1c(N)n(Cc2ccccc2)c(=O)[nH]c1=O | 22.2% (inactive) |  |
| CCOCCn1c(-c2ccccc2)nc2ccccc21 | 4.72% (inactive) |  |
| Cc1c(C(=O)N/N=C/c2ccccc2)[nH]c2c([N+](=O)[O-])cccc12 | 0% (inactive) |  |
| CCOC(=O)c1cc(C(C)C)sc1NC(=O)COC(=O)c1nccnc1N | 62.1% (inactive) |  |
| O=C(c1cccc2ccccc12)N1CCN(c2ccccc2F)CC1 | -12.8% (inactive) |  |
| COc1ccc(-n2c(SCC(=O)OC(C)C)nnc2-c2ccccn2)cc1 |  | 2.08 µM (active) |
| CN(CC(=O)Nc1ccc(F)cc1)C(=O)c1ccc(-c2ccc(Cl)cc2)o1 |  | 2.33 µM (active) |
| COc1cccc2c1OCC1COc3c(c(=O)n(C)c(=O)n3C)C21 (stereo not drawn) | -2.79% (inactive) |  |

| SMILES | activity change, negative = inhibition | Potency |
| --- | --- | --- |
| COc1ccccc1CCNS(=O)(=O)c1cn(C)nc1C | 90.8% (inactive) |  |
| COC(=O)CN1C(C)=Nc2ccc(Br)cc2C1c1ccccc1 (stereo not drawn) | -2.01% (inactive) |  |
| CCOC(=O)c1cn[nH]c1NC(=S)Nc1ccccc1 | 183% (inactive) |  |
| Cc1ccc(CNS(=O)(=O)CCNC(=O)c2ccccc2)cc1 | 17.1% (inactive) |  |
| COc1ccccc1N=C1SCCCN1C | -24.4% (inactive) |  |
| O=C(Nc1cc(C(F)(F)F)ccc1Cl)C(=O)N1CCCCC1 | 33.5% (inactive) |  |
| CCOc1ccc(C(C)=O)cc1COC(=O)CN1C(=O)NC2(CCCC2)C1=O |  | 5.22 µM (active) |
| CNCC(O)CN1CCN(c2ccccc2OC)CC1 (stereo not drawn) | 23.6% (inactive) |  |
| CN(C(=O)CSc1nnc(-c2ccc3c(c2)OCO3)o1)C1CCS(=O)(=O)C1 (stereo not drawn) | -13.6% (inactive) |  |
| C=CCc1cc(C)ccc1OCCCn1ccnc1 |  | 11.7 µM (active) |
| NC(=O)c1ccc(Nc2ccc3c(c2)CCC3)c([N+](=O)[O-])c1 | -3.89% (inactive) |  |
| CCCCc1ccc(NC(=O)CN2C(=O)NC(Cc3ccccc3)C2=O)cc1 (stereo not drawn) | 2.93% (inactive) |  |
| O=C(CSc1nc2[nH]ncc2c(=O)[nH]1)Nc1ccc(F)cc1 | -3.5% (inactive) |  |
| C=C(C)Cn1c(N2CCCC2)nc2c1c(=O)[nH]c(=O)n2C | 12.6% (inactive) |  |
| CCc1cc(C(=O)Nc2nnc(C3CC3)s2)sc1C | 31% (inactive) |  |
| N#CCCN1CCN(S(=O)(=O)c2ccc(S(=O)(=O)NC3CCCCC3)cc2)CC1 |  | 8.28 µM (active) |
| CC(=O)Cn1cnc2c(cnn2-c2ccccc2)c1=O | 2.1% (inactive) |  |
| Cc1ccc(-n2ncc3c2CCCC3NC(=O)c2cnccn2)cc1C (stereo not drawn) | 27.8% (inactive) |  |
| O=C(NCc1cccc(C(F)(F)F)c1)c1cccc(S(=O)(=O)N2CCN(Cc3ccccc3)CC2)c1 | -17.2% (inactive) |  |
| COc1ccc(NS(=O)(=O)c2ccc(Oc3c(C#N)cccc3C#N)cc2)cc1 | -11% (inactive) |  |
| CN(CC(=O)Nc1ccc(Cl)cc1)C(=O)c1ccc(COc2ccccc2)cc1 | 7.05% (inactive) |  |
| Cc1cccc(C)c1NC(=O)CN(C)C(=O)CCC(=O)c1ccccc1 | -21% (inactive) |  |
| CC(C)NC(=O)C(c1ccc(F)cc1)N(C(=O)CCC(=O)Nc1ccccn1)c1ccccc1F (stereo not drawn) | 0.184% (inactive) |  |
